Only some compounds are listed: those with a hit (about 6.3% of all), similar ones and a draw of the others.
TIM10 inh: growth inhibitors of TIM10 yeast strain. S. cerevisiae TIM10 strain growth, BacTiter-Glo luminescence, 24 h. inhibition, % at 10 µM. 1.4% of 330,000 active. AID 463195;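 active = inhibition of 40% or more at the single tested concentration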;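 note: wild-type TIM10 isogenic control strain grown at permissive 25 °C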
MPTP inh: inhibitors of mitochondrial permeability transition pore; isolated mouse mitochondria, Ca2+ swelling absorbance, 30 min; inhibition, % at 10 µM; AID 602449; 1.4% of 360,000 active;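 active = inhibition of 50% or more, scaled per plate between neutral and stimulator controls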
tim10-1 inh: tim10-1 yeast growth inhibition; S. cerevisiae tim10-1 ts strain growth, BacTiter-Glo, 24 h; 2.2% of 330,000 active; AID 463190; inhibition, % at 20 µM;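 active = inhibition of at least 40%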;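 note: mutant grown at 25 °C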
Mdm2-MdmX inh: disrupts the human Mdm2-MdmX interaction; O15151+Q00987; SaOS-2 split-luciferase Mdm2/MdmX complementation, luminescence; inhibition, % at 8 µM; 3% of 330,000 active; AID 485346;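 active = inhibition of at least 50% at 8 µM in the primary screen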
Target sequence (O15151 whole entry, looked up): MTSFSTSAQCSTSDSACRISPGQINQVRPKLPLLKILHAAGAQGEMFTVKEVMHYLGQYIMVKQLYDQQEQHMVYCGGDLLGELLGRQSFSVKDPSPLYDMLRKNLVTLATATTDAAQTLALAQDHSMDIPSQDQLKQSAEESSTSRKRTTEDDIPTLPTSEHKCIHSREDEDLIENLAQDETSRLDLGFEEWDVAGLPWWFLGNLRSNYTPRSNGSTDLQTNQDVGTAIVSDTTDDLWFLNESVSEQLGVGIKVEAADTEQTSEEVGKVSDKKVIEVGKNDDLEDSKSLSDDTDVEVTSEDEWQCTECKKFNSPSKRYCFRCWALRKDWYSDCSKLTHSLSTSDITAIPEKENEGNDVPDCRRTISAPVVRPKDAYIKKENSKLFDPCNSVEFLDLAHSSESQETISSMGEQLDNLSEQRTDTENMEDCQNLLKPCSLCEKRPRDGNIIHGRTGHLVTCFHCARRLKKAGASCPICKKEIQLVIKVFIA
Target sequence (Q00987 whole entry, looked up): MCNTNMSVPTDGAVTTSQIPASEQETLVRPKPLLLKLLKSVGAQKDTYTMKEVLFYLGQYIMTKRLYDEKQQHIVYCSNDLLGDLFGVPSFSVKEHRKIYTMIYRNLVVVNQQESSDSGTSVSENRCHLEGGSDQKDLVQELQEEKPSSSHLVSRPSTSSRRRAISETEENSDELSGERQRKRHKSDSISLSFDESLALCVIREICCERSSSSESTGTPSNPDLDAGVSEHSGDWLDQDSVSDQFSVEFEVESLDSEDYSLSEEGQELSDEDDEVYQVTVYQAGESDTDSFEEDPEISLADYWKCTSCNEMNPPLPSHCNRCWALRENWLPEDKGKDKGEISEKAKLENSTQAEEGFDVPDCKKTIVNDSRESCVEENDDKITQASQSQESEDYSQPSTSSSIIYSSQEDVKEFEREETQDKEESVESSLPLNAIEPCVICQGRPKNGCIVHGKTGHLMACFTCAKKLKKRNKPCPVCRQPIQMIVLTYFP
tim23-1 inh: tim23-1 yeast growth inhibition. S. cerevisiae tim23-1 growth, BacTiter-Glo luminescence, 24 h. inhibition, % at 20 µM. 1.3% of 330,000 active. AID 463212;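 active = growth inhibition of the mutant yeast at or above 50%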;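 note: temperature-sensitive mutant grown at 25 °C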
tim10-1 conf: tim10-1 yeast growth inhibition, confirmed; shares compounds with tim10-1 inh; S. cerevisiae tim10-1 ts strain growth, BacTiter-Glo, 24 h; inhibition, % at 20 µM; 56% of 7,400 active; AID 463213;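 active = inhibition of yeast growth at or above a set limit in either of two repeat tests at 20 µM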;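 note: tim10-1 mutant grown at permissive 25 °C to find synthetic lethal compounds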
tim10 confirm: TIM10 yeast growth inhibition, confirmed; shares compounds with TIM10 inh; S. cerevisiae tim10 strain growth, BacTiter-Glo luminescence, 24 h; 63% of 4,600 active; inhibition, % at 10 µM;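 active = inhibition of yeast growth at or above a set limit in either of two replicates at 10 µM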; note: this counterscreen used the strain with wild-type TIM10
tim23-1 conf: tim23-1 yeast growth inhibition, confirmed | inhibition, % at 20 µM | 83% of 4,400 active | S. cerevisiae tim23-1 growth, BacTiter-Glo luminescence, 24 h | shares compounds with tim23-1 inh;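 active = inhibition above about 39% in either of two replicate wells at 20 µM, limit read from the data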;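 note: temperature-sensitive tim23-1 mutant grown at 25 °C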
Each line names hits and unclear results; the compound was inactive in the other large screens (follow-up assays come after a bar, where shown).

C=CCNC(=S)Nc1cccc([N+](=O)[O-])c1	none
O=c1oc(/C=C/c2ccc([N+](=O)[O-])s2)nc2ccccc12	tim10-1 inh 60, tim23-1 inh 54 | tim10-1 conf 46 | tim23-1 conf 45
CC(=O)Nc1ccc(NC(=O)CCCCCN2C(=O)c3ccccc3C2=O)cc1	none
O=C(COc1ccccc1Br)c1ccc(O)cc1O	tim10-1 inh 50, tim23-1 inh 66 | tim10-1 conf 40 | tim23-1 conf 58
O=[N+]([O-])c1ccc(C=Nc2cccc3ccccc23)s1	tim10-1 inh 77, tim23-1 inh 79 | tim10-1 conf 77 | tim23-1 conf 70
COc1ccccc1NC(=O)N(C)C[C@@H]1OCc2cn(nn2)CCCC(=O)N([C@H](C)CO)C[C@H]1C	none (no result: TIM10 inh, tim10-1 inh, Mdm2-MdmX inh, tim23-1 inh)
Cc1ccc(/C(N)=N/OC(=O)c2ccc(Cl)cc2Cl)cc1	TIM10 inh 88, tim10-1 inh 47, tim23-1 inh 80 | tim10-1 conf inactive | tim10 confirm inactive | tim23-1 conf 44
CCn1c(/C=C/c2cc(Br)ccc2O)nc2ccccc2c1=O	TIM10 inh 58, tim10-1 inh 67, tim23-1 inh 63 | tim10-1 conf 69 | tim10 confirm 59 | tim23-1 conf 75
COc1ccc(OC)c(C(c2nnnn2CCc2ccccc2)N2CCN(c3ccccc3)CC2)c1 (stereo unspecified)	none
Cc1cccc(-n2c(-c3csc4ccccc34)n[nH]c2=S)c1	tim10-1 inh 45, tim23-1 inh 51 | tim10-1 conf inactive | tim23-1 conf 43
CCCNC(=O)C[C@H]1C[C@H]2c3cc(NC(=O)Nc4ccc(F)cc4)ccc3O[C@H]2[C@@H](CO)O1	none (no result: TIM10 inh, tim10-1 inh, Mdm2-MdmX inh, tim23-1 inh)
Cc1ccc(Nc2nc3ccc(Cl)cc3n3cnnc23)cc1F	tim10-1 inh 63, tim23-1 inh 51 | tim10-1 conf inactive | tim23-1 conf inactive
CC(=O)Nc1ccc(NC(=O)C(=O)c2cn(CC(=O)N3CCCC3)c3ccccc23)cc1	none
NC(c1ccc(F)c(F)c1)c1nc(-c2cc(F)cc(F)c2)cs1 (stereo unspecified)	none (no result: TIM10 inh, tim10-1 inh, Mdm2-MdmX inh, tim23-1 inh)
CC1(C)CC(=O)C=C(c2ccc(Oc3ccccc3)cc2)C1	none
O=C(Nc1ccccc1[N+](=O)[O-])OCC=Cc1ccccc1	none (no result: TIM10 inh, tim10-1 inh, Mdm2-MdmX inh, tim23-1 inh)
CN(C(=O)c1cccc(NC(=O)Cc2ccc(NC(=O)C3CCCN(C(=O)C4CCCC4)C3)cc2)c1)C1CC1 (stereo unspecified)	none (no result: TIM10 inh, tim10-1 inh, Mdm2-MdmX inh, tim23-1 inh)
CCOC(=O)c1sc(=NC(=O)c2c(F)cccc2F)n(C)c1C	TIM10 inh 47, tim10-1 inh 43, tim23-1 inh 56 | tim10-1 conf inactive | tim10 confirm 46 | tim23-1 conf 76
COc1ccc(-n2ccnc(SCC(=O)NC3CCCC3)c2=O)cc1OC	none
O=[N+]([O-])c1cccc(C2NCC(c3ccccc3Cl)c3c2[nH]c2ccccc32)c1 (stereo unspecified)	TIM10 inh 63, tim10-1 inh 59, tim23-1 inh 58 | tim10-1 conf 52 | tim10 confirm 58 | tim23-1 conf 76
Cc1ccsc1/C=N/Nc1nc(=O)[nH]nc1C	TIM10 inh 43, tim10-1 inh 52, tim23-1 inh 50 | tim10-1 conf 50 | tim10 confirm 48 | tim23-1 conf 56
CCOC(=O)C1(C)CCCCCN1C(=O)c1ccc(N(C)C)cc1 (stereo unspecified)	none (no result: TIM10 inh, tim10-1 inh, Mdm2-MdmX inh, tim23-1 inh)
COc1ccc(C(=O)C(C)OC(=O)C2CC3CCCC(C2)C3=O)cc1 (stereo unspecified)	none (no result: TIM10 inh, tim10-1 inh, Mdm2-MdmX inh, tim23-1 inh)
Cc1c(C(=O)NCc2cccc([N+](=O)[O-])c2)sc(=O)n1Cc1ccc(C(C)C)cc1	none (no result: TIM10 inh, tim10-1 inh, Mdm2-MdmX inh, tim23-1 inh)
CC(C)Oc1ccc(C(=O)/C=C2/C(=O)Nc3ccccc32)cc1	TIM10 inh 76, tim10-1 inh 69, tim23-1 inh 88 | tim10-1 conf 76 | tim10 confirm 69 | tim23-1 conf 85
CN=c1scc(-c2cccs2)n1/N=C/c1ccc(O)c(O)c1O	tim10-1 inh 42, tim23-1 inh 71 | tim10-1 conf inactive | tim23-1 conf 84
N#C/C(=C\c1ccccc1[N+](=O)[O-])C(=O)NCc1ccccc1	TIM10 inh 46, tim10-1 inh 49, tim23-1 inh 71 | tim10-1 conf 54 | tim10 confirm 51 | tim23-1 conf 74
Fc1c(F)c(F)c(N/N=C/c2c[nH]c3ccccc23)c(F)c1F	TIM10 inh 61, tim10-1 inh 59, tim23-1 inh 80 | tim10-1 conf 55 | tim10 confirm inactive | tim23-1 conf 43
OCCNc1nc(Nc2ccccc2)nc2ccccc12	none
O=C1Nc2ccccc2/C1=C\C(=O)c1ccccc1	TIM10 inh 82, tim10-1 inh 52, tim23-1 inh 88 | tim10-1 conf 52 | tim10 confirm 93 | tim23-1 conf inactive
O=C(OC1CC2CC1[C@H]1CCCCN1C2=O)N1CCCCC1 (stereo partly specified)	none (no result: TIM10 inh, tim10-1 inh, Mdm2-MdmX inh, tim23-1 inh)
Cc1ccc2c(c1)/C(=C/c1ccc(F)cc1)C(=O)N2	TIM10 inh 66, tim10-1 inh 59, tim23-1 inh 62 | tim10-1 conf 71 | tim10 confirm 77 | tim23-1 conf 50
CCOC(=O)C1CCN(C2=NC(=O)/C(=C/c3ccc(Cl)cc3)S2)CC1	tim10-1 inh 49, tim23-1 inh 50 | tim10-1 conf 32 | tim23-1 conf 44
OC1CCN(c2c3c(nc4cc(-c5cccc(F)c5)nn24)CCCC3)CC1	tim10-1 inh 41, tim23-1 inh 51 | tim10-1 conf inactive | tim23-1 conf inactive
COc1cc(O)c2c(=O)c3c(OC)c(O)ccc3oc2c1	TIM10 inh 42, tim10-1 inh 67, tim23-1 inh 56 | tim10-1 conf 57 | tim10 confirm 51 | tim23-1 conf 66
O=C(NNC(=S)NCc1ccccc1)c1ccccc1OC(F)F	none
CC(C)CN1C(=O)/C(=C(/C#N)C(=O)NC2CCCCC2)c2ccccc21	TIM10 inh 79, tim10-1 inh 72, tim23-1 inh 64 | tim10-1 conf 71 | tim10 confirm 79 | tim23-1 conf 50
COC(=O)Nc1ccc(S(=O)(=O)N2CCC(C)CC2)cc1	none
CC(=O)c1cccc(NC(=O)c2ccc([N+](=O)[O-])o2)c1	TIM10 inh 47, tim10-1 inh 65, tim23-1 inh 77 | tim10-1 conf 52 | tim10 confirm 46 | tim23-1 conf 72
O=C1NN=C(c2ccc(Cl)cc2)CC1c1cccc(Cl)c1 (stereo unspecified)	tim10-1 inh 41, tim23-1 inh 56 | tim10-1 conf inactive | tim23-1 conf 54
COc1ccccc1CNc1nc(Nc2cccc(-c3cnco3)c2)c2sccc2n1	none (no result: TIM10 inh, tim10-1 inh, Mdm2-MdmX inh, tim23-1 inh)
O=S1(=O)CC(N2CCC(c3ccccc3)CC2)CN1Cc1ccc(F)cc1 (stereo unspecified)	none (no result: TIM10 inh, tim10-1 inh, Mdm2-MdmX inh, tim23-1 inh)
Cc1c(C(=O)NCc2ccc3c(c2)OCO3)oc2ccccc12	TIM10 inh 41, tim10-1 inh 48, tim23-1 inh 53 | tim10-1 conf 42 | tim10 confirm inactive | tim23-1 conf 55

Bioassay records: PubChem BioAssay, Sanford-Burnham Center for Chemical Genomics
